Screening data deposited in PubChem BioAssay by National Center for Advancing Translational Sciences (NCATS).
S2 tox – reduces viability in counter-screen for ATXN expression inhibitors. S2 cells (HEK-293 line with an ATXN2-luciferase reporter) viability, CellTiter-Fluor protease fluorescence, 24 h. Potency, µM (highest dose often 56.7 µM), hits mostly cytotoxic. actives 0.49% (n = 400,000). AID 651635; note: nearly all actives have a fitted effect of over 40% in size
ATXN2 expr inh – ATXN2 expression inhibition. HEK-293 ATXN2-luciferase reporter, luminescence, 24 h. Potency, µM (highest dose often 57 µM), without a hit: at the highest dose activity change, negative = inhibition, usual class: inhibitors. actives 0.72% (n = 360,000). AID 1745845; note: % is set by controls: 0 for no effect and ±100 for the full control effect; nearly all actives have a fitted effect of over 55% in size
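qHTS (up to 57 uM final) was run with 24 h compound exposure of reporter cells at 37 °C. Each well was multiplexed: SteadyGlo luminescence measured ATXN2-luciferase expression after a fluorogenic Gly-Phe-AFC viability readout (25 uM final).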
RORg inh – ROR gamma (mouse) transcription inhibition; Potency, µM (titrated, usually from 53.6 µM), for inactives: at the highest dose activity change, negative = inhibition, actives largely listed as inhibitors; Drosophila S2 Gal4-RORgamma UAS-luciferase reporter, 20 h; P51450; actives 5.4% (n = 310,000); note: % is set by controls: 0 for no effect and ±100 for the full control effect; nearly all actives have a fitted effect of over 60% in size
Target sequence (P51450 whole entry, looked up, the tested form may be a part): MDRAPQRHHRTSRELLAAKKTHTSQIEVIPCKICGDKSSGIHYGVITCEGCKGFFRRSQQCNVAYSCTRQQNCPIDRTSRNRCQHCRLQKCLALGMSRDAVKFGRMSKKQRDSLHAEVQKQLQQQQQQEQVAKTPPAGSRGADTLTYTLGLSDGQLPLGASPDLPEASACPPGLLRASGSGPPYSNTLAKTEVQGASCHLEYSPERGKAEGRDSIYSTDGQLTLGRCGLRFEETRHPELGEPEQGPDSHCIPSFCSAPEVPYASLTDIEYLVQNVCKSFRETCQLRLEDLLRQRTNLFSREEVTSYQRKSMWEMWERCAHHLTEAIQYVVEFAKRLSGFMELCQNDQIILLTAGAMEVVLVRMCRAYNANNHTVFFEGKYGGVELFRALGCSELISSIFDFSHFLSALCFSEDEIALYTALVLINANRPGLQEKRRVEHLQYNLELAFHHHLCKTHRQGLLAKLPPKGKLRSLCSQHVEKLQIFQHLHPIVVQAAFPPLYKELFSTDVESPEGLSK
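Schneider cells (Drosophila), stable Gal4 DBD–ROR gamma + UAS-luc; 1 hr cmpd preincubation; Cu2+ induction 700 uM final; 20 hr ambient; luminescence.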
HepG2 viability – HepG2 cytotoxicity, counter-screen for TGF-b inhibitors; HepG2 CAGA-GFP viability, ATP luminescence, 18 h; Potency, µM (titrated, usually from 46.1 µM), inactives show top-dose activity change, negative = cytotoxicity, most hits filed as cytotoxic; actives 0.76% (n = 410,000); AID 588856
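HepG2 CAGA-GFP cells (1000/well, DMEM with 1% FBS) received compound, then TGF-beta at 500 pg/mL final, and were incubated 18 hours at 37 degrees C. Viability was read by CellTiter-Glo luminescence. Media-only wells were set as complete cell-killing and DMSO as no toxicity.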
TGFb SMAD3 inh – TGF-b pathway inhibition; HepG2 CAGA-GFP TGF-b/SMAD3 reporter, GFP fluorescence, 18 h; TGF-beta stimulated, 500 pg/mL final; Potency, µM (doses to about 46.1 µM), for inactives: at the top dose activity, negative = inhibition, most hits filed as inhibitors; actives 1.2% (n = 410,000); note: % is set by controls: 0 for no effect and ±100 for the full control effect; nearly all actives have a fitted effect of over 65% in size
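HEPG2 CAGA-GFP cells (1000/well, DMEM with 1% FBS) were pre-incubated 2 h at 37 degrees C, given compound by pin tool, then stimulated with TGF-beta at 500 pg/mL final for 18 h before per-cell GFP fluorescence imaging.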
Gal4-VP16 FLuc – counter-screen for ROR gamma inhibitors: Gal4-VP16 reporter | Drosophila S2 Gal4-VP16 UAS-luciferase, luminescence, 20 h | Potency, µM (doses to about 53.6 µM), without a hit: at the top dose activity, negative = inhibition, most hits filed as inhibitors | actives 3.5% (n = 310,000);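 note: Gal4-VP16 expression switched on by copper sulfate through the metallothionein promoter; % is set by controls: 0 for no effect and ±100 for the full control effect; nearly all actives have a fitted effect of over 50% in size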
The depositor's hits bear a star; i = inactive; ? = inconclusive; nt = no result shown; [ ] = remark or other dose. Only some compounds are listed: those with a hit (about 6.3% of all), similar ones and a draw of the others. Calls come from the whole dose curve; as a rule, active = well fitted curve in the direction sought with a large enough effect; inconclusive = small, poorly fitted or top-dose-only effect, or another doubt; inactive = no such curve, though single readings can be large; an effect the other way counts as inactive or inconclusive. Potency is the fitted concentration of half-maximal effect.

SMILES | S2 tox | ATXN2 expr inh | RORg inh | HepG2 viability | TGFb SMAD3 inh | Gal4-VP16 FLuc
C/C(=N\NC(=O)c1csc(C)c1C)c1ccc(Cl)s1 | i | 33.0% | -6.9% | 22.8% | 6.9% | -2.8%
O=C(CCCc1nc2ccccc2s1)Nc1nccs1 | i | ? | -9.6% | -33.1% | -4.1% | -4.3%
CCCn1c(CNS(=O)(=O)c2ccc(C)cc2)nc2ccccc21 | i | 3.3% | 11.2µM* | -22.0% | -20.5% | ?
Cc1ccc(NCc2n[nH]c(=S)n2-c2cccc(Cl)c2)cc1 | i | -18.5% | 7.94µM* | -20.0% | -6.0% | -27.7%
CCOc1ccc(Cn2c3ccc(OC)cc3c3nc4ccccc4nc32)cc1OC | i | -33.0% | 12.6µM* | -22.2% | -0.7% | ?
C=CSc1sc(Cl)c(N2CCOCC2)c1[N+](=O)[O-] | i | -7.4% | -10.2% | -3.1% | -4.2% | -17.2%[10 µM]
O=C(/C=C/c1ccc(F)cc1)NC(=S)Nc1ccccc1 | ? | 2.7% | 7.94µM* | 0.5% | 12.7% | 10µM*
CC(C)c1ccccc1NC(=O)COc1ccc(C(=O)NCCc2ccccc2)cc1 | i | -28.5% | ? | -73.1% | ? | 17.8µM*
CC(=O)c1ccc(OCC(=O)c2cc(C)n(-c3ccc4c(c3)OCO4)c2C)cc1 | i | -9.2% | ? | -7.3% | 2.4% | 10µM*
COc1cccc(-c2cn3c(n2)sc2cc(C(=O)NCCCc4ccccc4)ccc23)c1 | nt | nt | nt | -5.1% | -3.8% | nt
COc1ccc(C(=O)Nc2nnc(C3=COCCO3)o2)cc1 | i | 1.9% | 2.24µM* | -1.3% | -2.1% | 2µM*
O=C(NC(=S)N(CCO)Cc1ccccc1)c1ccc(S(=O)(=O)N2CCCC2)cc1 | ? | -32.2% | 2.24µM* | -20.3% | 1.7% | 4.47µM*
Cc1ccccc1CS(=O)(=O)c1nnc([C@H](Cc2ccccc2)NC(=O)OC(C)(C)C)o1 | nt | ? | -15.6% | -102.3% | ? | 3.16µM*
CC1CCN(CCCn2c(=S)[nH]c3ccccc3c2=O)CC1 | i | -7.1% | -32.8% | 2.9% | 2.6% | 7.9%
Cc1nc(SCC(=O)NCC2CCCO2)c2c3c(sc2n1)CCCC3 (stereo not drawn) | ? | 3.3% | 3.55µM* | -11.7% | ? | 12.6µM*
COc1ccc(NC(=O)c2ccc(S(=O)(=O)N3CCCC3)cc2)cc1OC | i | 5.9% | nt | 7.9% | 3.2% | nt
CC1CCN(C(=S)NCCc2ccccc2)CC1 | i | 48.5% | ? | 3.4% | -11.6% | ?
COc1ccccc1CN1C(=O)C(=O)c2cccc(C)c21 | nt | nt | nt | 1.3% | 3.9% | nt
Cc1cc(/C=C2\Sc3ccccc3N2C)cc(C)[n+]1CC1CCCO1 (stereo not drawn) | nt | 1.19µM* | 2.82µM* | -17.1% | 30.7% | 2µM*
COc1ccc(/C=N/NC(=O)c2ccoc2C)cc1COc1ccc(Cl)cc1 | i | -16.8% | 7.08µM* | -30.1% | -9.1% | 12.6µM*
COc1ccc(Cn2c(=O)c3ccccc3n3c(-c4ccc(C)cc4)nnc23)cc1 | i | 14.8% | nt | -12.0% | ? | nt
OCCNC(=S)NCCc1ccccc1 | i | 14.9% | -10.2% | 2.0% | 7.5% | 16.0%
Cc1ccc(NC(=O)CN(C)C(=O)Cc2coc3cc(C)c(C)cc23)cc1 | i | 5.2% | nt | -0.3% | 1.9% | nt
CC(C)C(CCNC1CCN(C)CC1)c1ccc(Cl)cc1 (stereo not drawn) | ? | ? | -44.3% | -103.2% | ? | -9.0%
CCOc1ccc(/C=N/NC(=O)c2[nH]ncc2Br)c(O)c1 | i | ? | 3.55µM* | -50.7% | 2.7% | 11.2µM*
CCCNC(=S)N(Cc1ccccc1)Cc1nc2ccccc2c(=O)[nH]1 | i | 6.9% | 12.6µM* | -69.0% | -6.2% | ?
COc1ccc(C(=O)/C=C/c2ccc(OC)cc2OC)c(O)c1 | i | 25.3% | 0.794µM* | -17.4% | 6.5% | 21.4%
O=C(NCc1cccnc1)/C(=C\c1ccc(-c2ccc(Cl)c(Cl)c2)o1)S(=O)(=O)c1ccccc1 | nt | 12.6µM* | 8.91µM* | -103.2% | 4.47µM* | 5.62µM*
